Screens deposited in PubChem by National Center for Advancing Translational Sciences (NCATS).
AMA1-RON2 inh – AMA1-RON2 (P. falciparum) interaction inhibition; AID 720542; 360,000 tested, 0.2% active; AlphaScreen AMA1-biotinylated RON2 peptide binding; Potency, µM (top dose mostly 58.2 µM), actives largely listed as inhibitors; further: nearly all actives have a fitted effect of over 45% in size
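AMA1 (3D7) with his tag at 25 nM final met compounds first, then biotinylated RON2 peptide at 25 nM; detection used donor plus acceptor beads, 10 µg/mL apiece, read by AlphaScreen after 30 min at room temperature.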
Pf growth 96h – P. falciparum growth inhibition at 96 hour, primary screen for plastid delayed-death inhibitors | P. falciparum luciferase reporter growth, 96 h | 320,000 tested, 6.9% active | Potency, µM (series often up to 28.7 µM), hits mostly inhibitors
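P. falciparum expressing integrated firefly luciferase, in erythrocytes at 2% hematocrit, 0.05% parasitemia, incubated with compounds 96 h at 37 C, 5% CO2. Growth inhibition read as loss of luminescence; two-generation exposure targets delayed-death apicoplast inhibitors.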
Pf growth 48h – P. falciparum growth inhibition at 48 hours (one generation) | P. falciparum luciferase growth in erythrocytes, 48 h | Potency, µM (series often up to 28.7 µM), most hits filed as inhibitors | 310,000 tested, 5.9% active
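Luminescence readout; reporter = integrated firefly luciferase in P. falciparum. RBC culture at 2% hematocrit, 0.1% parasitemia final, 37 C/5% CO2; decreased signal taken as growth inhibition.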
Cycloheximide cs – counter-screen for Shiga toxin inhibitors: cycloheximide protein synthesis inhibition; cell reporter, cycloheximide protein synthesis inhibition counterscreen; max response, %; 300,000 tested, 12% active; in the data active means max response mostly above about 13%, no sharp cut-off; inactive means mostly below about 14%; further: read at 38.3 µM for the half of the compounds with a filed dose
HCV inh – inhibitors of hepatitis C virus infection. Huh7.5.1 HCVcc-Cre infection, luciferase reporter, 44 h. Potency, µM (top dose mostly 41.8 µM), actives largely listed as inhibitors. 340,000 tested, 3.4% active. AID 651820
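Reporter virus HCVcc-Cre (~0.5 moi) infects cells exposed to compound; seeding density 1,000 cells/well with 4 h settling beforehand. Luminescence, 15 sec read, taken 44 h post-infection following a 15 min RT substrate incubation.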
Shiga toxin inh – Shiga toxin inhibition; Vero cells, Shiga toxin protein synthesis inhibition reporter; AID 2315; inhibition, % at 38.7 µM; 290,000 tested, 9.2% active; in the data active means inhibition mostly above about 28%, no sharp cut-off; inactive means mostly below about 43%
Large screens that a line does not name were inactive. Rows were chosen to be rich in hits. Some 21% of all compounds tested hit in one or more screens of this group. Unless noted, the call rests on the fitted dose curve; in most records, active means well fitted curve in the direction sought with a large enough effect; inconclusive means small, poorly fitted or top-dose-only effect, or another doubt; inactive means no such curve, though single readings can be large; an effect the other way counts as inactive or inconclusive.

O=[N+]([O-])c1ccc(Oc2ccc(OCc3ccccc3)cc2)nc1	none (no result: Pf growth 48h)
COc1cc2c3cc1OCc1c(O)c(OC)cc4c1C(Cc1ccc(cc1)Oc1cc(ccc1O)CC3N(C)CC2)N(C)CC4 (stereo not given)	none (no result: AMA1-RON2 inh, Pf growth 96h, Pf growth 48h, HCV inh)
COc1ccc(OCC(=O)Nc2ccc(S(=O)(=O)N(C)c3ccccc3)cc2)cc1	Pf growth 96h inconclusive
Oc1[nH]c2ccccc2c1N=Nc1ccccc1	Cycloheximide cs 44, Shiga toxin inh 104
Cc1sc2nc(SCC(=O)Nc3c(C)n(C)n(-c4ccccc4)c3=O)n(C)c(=O)c2c1C	none
CC1=C(C(=O)Nc2ccccc2)C(c2ccc(C)o2)n2c(s/c(=C/c3ccccc3)c2=O)=N1 (stereo not given)	Pf growth 96h inconclusive (no result: Pf growth 48h)
CCN(C(=O)COC(=O)C1CCC(C(C)(C)C)CC1)c1c(N)n(Cc2ccccc2)c(=O)[nH]c1=O (stereo not given)	none (no result: Pf growth 96h, Pf growth 48h, Cycloheximide cs, Shiga toxin inh)
CC(C)(C)CC(=O)Nc1nnc(-c2cccs2)s1	Pf growth 96h inconclusive, Cycloheximide cs 43.4, Shiga toxin inh 66.8
CC(=O)NC1=C(Nc2ccc(N(C)C)cc2)C(=O)c2ccccc2C1=O	Pf growth 96h inconclusive, Pf growth 48h inconclusive, Cycloheximide cs 45.9, HCV inh inconclusive, Shiga toxin inh 116.2
COc1ccc(CCC(=O)Nc2c(-c3ccc(N(C)C)cc3)[nH][nH]c2=O)cc1	none (no result: Pf growth 96h, Pf growth 48h, Cycloheximide cs, HCV inh, Shiga toxin inh)
Cc1cc(-c2csc(NC(=O)c3cc4ccccc4o3)n2)c(C)n1C	Cycloheximide cs 32, HCV inh inconclusive, Shiga toxin inh 40
CCCCC(CC)CNC(=O)CN1C(=O)NC2(CCc3ccccc32)C1=O (stereo not given)	none
Cc1cc(-c2ccc(C(C)C)c(S(=O)(=O)N3CCN(c4ccccc4)CC3)c2)on1	AMA1-RON2 inh inconclusive, Pf growth 96h inconclusive, Pf growth 48h inconclusive, HCV inh inconclusive
Cn1c(CCNC(=O)c2ccco2)nc2cc(NC(=O)c3ccccc3)ccc21	Pf growth 96h inconclusive, Cycloheximide cs 36, Shiga toxin inh 80
CCN(C)C1CN(Cc2cn(Cc3cccc(C(F)(F)F)c3)nn2)S(=O)(=O)C1 (stereo not given)	none (no result: Pf growth 96h, Pf growth 48h, Cycloheximide cs, HCV inh, Shiga toxin inh)
CC(=O)Oc1ccc(NC(=O)CSc2ccccc2)cc1	Pf growth 96h inconclusive, Cycloheximide cs 45
CC1CCN(CCCNC(=O)c2ccc(CSCc3cccc(Cl)c3)o2)CC1	Pf growth 96h inconclusive, HCV inh inconclusive (no result: Pf growth 48h)
CCN(CC)CCNC(=O)c1sc2nc(-c3ccccc3)cn2c1C	Pf growth 96h inconclusive, HCV inh inconclusive
CC(=O)c1ccc(N(C(=O)Cn2nnc(-c3ccccc3)n2)C(C(=O)NC2CCCCC2)c2ccccn2)cc1 (stereo not given)	Pf growth 96h 9.3µM
O=C(CCc1nc2ccccc2c(=O)[nH]1)NNC(=O)c1ccc(F)cc1	none (no result: Cycloheximide cs, Shiga toxin inh)
Cc1cccc(C(=O)NC(C(=O)Nc2nc(-c3ccccn3)cs2)C(C)C)c1 (stereo not given)	Pf growth 96h inconclusive, Pf growth 48h 15µM, HCV inh inconclusive
Cc1ccc(C(=O)Nc2ccc(SC(F)F)cc2)s1	Cycloheximide cs 51, HCV inh inconclusive, Shiga toxin inh 109
COC(=O)COc1cccc(NC(=O)COc2ccccc2)c1	none
COc1ccccc1C(=O)NNC(=O)c1ccc(C)cc1	Cycloheximide cs 20
O=C(O)c1cccc(N2C(=O)CSC2=S)c1	Pf growth 96h 5.86µM, Cycloheximide cs 18.5 (no result: Pf growth 48h)
O=[N+]([O-])c1ccc(N=Nc2c(O)[nH]c3ccc(F)cc23)cc1	Cycloheximide cs 44, Shiga toxin inh 56
COc1ccccc1Nc1ccc(C(=O)NCc2cccs2)cn1	none
Cc1occc1-c1nnc(SCC(=O)NCC2CCCO2)n1C (stereo not given)	Pf growth 96h 2.3µM, HCV inh inconclusive
Nc1ccc(S(=O)(=O)Nc2nccc(/C=C/c3cccc(Br)c3)n2)cc1	none
COc1ccccc1-c1cnc2c(c1)C(=O)N([C@@H](C)CO)C[C@@H](C)[C@H](CN(C)C(=O)c1cccnc1)O2	none (no result: Pf growth 96h, Pf growth 48h, Cycloheximide cs, HCV inh, Shiga toxin inh)
COc1ccc(NC(=S)Nc2nc(CC(=O)Nc3ccccc3OC)cs2)cc1	HCV inh 32µM
CC(=O)N1C[C@H]2CON(C)[C@H]2C[C@H]1c1cccc(-c2ccc(C#N)cc2)c1	none (no result: Pf growth 96h, Pf growth 48h, Cycloheximide cs, HCV inh, Shiga toxin inh)
Cc1ccc([N+](=O)[O-])cc1N/C=C1\CCCCC1=O	Cycloheximide cs 57.6, HCV inh inconclusive, Shiga toxin inh 92.9
CC(C)(C)NC(=O)N1CCN(c2nc(-c3ccccc3)ns2)CC1	Cycloheximide cs 35, HCV inh inconclusive, Shiga toxin inh 108
COc1ccccc1N1CCN(C(=O)c2ccc(N(C)S(=O)(=O)c3ccccc3)cc2)CC1	Pf growth 48h inconclusive, HCV inh inconclusive
O=C(NCCc1ccccc1)c1noc2c1CCCCC2	Cycloheximide cs 35, Shiga toxin inh 96
NC(COCc1ccccc1)c1csc(Nc2ccccn2)n1 (stereo not given)	none (no result: Pf growth 96h, Pf growth 48h, Cycloheximide cs, HCV inh, Shiga toxin inh)
CCNc1sc(C(=O)c2cccs2)c(N)c1-c1nc2ccccc2s1	Pf growth 96h inconclusive, Pf growth 48h inconclusive, HCV inh 5.01µM
CCC(C(=O)NC1CCCC1)N(C(=O)Cn1nnc(-c2ccc(OC)c(OC)c2)n1)C1CCCCC1 (stereo not given)	Pf growth 96h inconclusive, Pf growth 48h 9.3µM
COc1ccc(-c2ccc(/C=C(\NC(=O)c3ccccc3)C(=O)N3CCOCC3)o2)cc1	Pf growth 48h 13.1µM
O=C(CSc1ccc(F)cc1)Nc1ccc(C2SCCS2)cc1	Cycloheximide cs 35, Shiga toxin inh 85
CCc1ccc(NC2=NCCCS2)cc1	Cycloheximide cs 15, Shiga toxin inh 35
CC(C)OC(=O)c1ccc(Cn2nnc3ccccc3c2=O)cc1	Cycloheximide cs 27, HCV inh inconclusive, Shiga toxin inh 89 (no result: Pf growth 96h, Pf growth 48h)
CC(C)OC(C)C	none (no result: AMA1-RON2 inh, Pf growth 96h, Pf growth 48h, HCV inh)
CCCC(=O)O[C@]1(C(=O)CO)CCC2[C@@H]3CCC4=CC(=O)CC[C@]4(C)C3C(O)C[C@]21C (stereo not given in full)	Pf growth 96h inconclusive (no result: AMA1-RON2 inh, Cycloheximide cs, HCV inh, Shiga toxin inh)
COc1ccc(NC(=O)c2ccc3ccccc3n2)cc1S(=O)(=O)N1CCCCC1	Cycloheximide cs 38, HCV inh 5.6µM
CCN(CC(=O)Nc1cc(Cl)ccc1C)C(=O)c1nc2nc(C)cc(C)n2n1	HCV inh inconclusive (no result: Cycloheximide cs, Shiga toxin inh)
Cc1cc(NC(=O)Cn2nc(C)c([N+](=O)[O-])c2C)no1	none
